Activity calls are given as the source filed them.

From PubChem BioAssay come the findings set out here.

Assay [1] has as its system PRMT1 (protein arginine N-methyltransferase 1). The assay can be described thus: PRMT1 binders on small-molecule microarrays, primary screen, biochemical, small-molecule microarray, 635 nm fluorescence (AID 1088).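 Also: binding of Prmt1 protein to compounds spotted on small-molecule microarray slides.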 The note with it: small-molecule microarray binding, higher = more signal.
The nature of assay [2]: yeast growth modulation, basal conditions, primary screen, YJM789 clinical isolate, OD600, 24 h (AID 1089).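 Also: growth of clinical yeast isolate S. cerevisiae YJM 789 seeded 1000 cells per well; test concentration not given here.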 As to conditions: S. cerevisiae YJM789 growth, higher = more signal, called active from +8 up or from −8 down.
Assay [3] in a line: fission yeast growth modulation, primary screen, strain 972, OD600, 24 h, no modulator (AID 1090).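 Also: basal condition with compound alone and no growth modifier present; test concentration not given here.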 As to conditions: S. pombe 972 growth, higher = more signal, called active from +8 up or from −8 down.
A short description of assay [4]: S. cerevisiae growth modulation with rapamycin, primary screen, strain BY4716, OD600, 96 h (AID 1091). Also: test concentration not given here. As to conditions: higher = more signal, called active from +8 up or from −8 down.
In assay [5] the target is Torsin-1A-interacting protein 2 (Homo sapiens) (UniProt Q8NFQ8). Description: LULL1 binders on small-molecule microarray, primary screen, cell lysate, human LULL1 lysate, 635/667 nm fluorescence (AID 1092).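 Also: probe is lysate of COS7 cells overexpressing human LULL1; score merges per-feature 667 nm fluorescence with signal-to-noise.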 As to conditions: hLULL1 lysate binding, 635 nm fluorescence, higher = more signal.
The nature of assay [6]: E. coli growth modulation, two-sided OD650, primary screen, E. coli filamentation project, strain DRC41, 24 h (AID 1093).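 Also: MC1000 strain lacking acrAB efflux and sulA so SOS filamentation is blocked; test concentration not given here.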 The note with it: OD650, 24 h, higher = more signal, called active from +8 up or from −8 down.
A short description of assay [7]: small-molecule microarray binders of probe aLefty2, primary screen, biochemical, biotinylated probe, 635/667 nm fluorescence (AID 1094).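 Also: score merges spot fluorescence near 667 nm with spot signal-to-noise ratio.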 As to conditions: higher = more signal.
Assay [8] deals with Noggin (protein binding on small-molecule microarray). Description: Noggin binders on small-molecule microarray, primary screen, biochemical, 635/667 nm fluorescence (AID 1095).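 Also: score merges 667 nm feature fluorescence with signal to noise over triplicate slides.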 As to conditions: 635 nm fluorescence, higher = more signal.
In assay [9] the target is Neurogenic locus notch homolog protein 3 (Homo sapiens) (UniProt Q9UM47). The assay can be described thus: NOTCH3 binders on small-molecule microarray, primary screen, biochemical, 635/667 nm fluorescence (AID 1096). As to conditions: NOTCH3 binding, 635 nm fluorescence, higher = more signal.
Assay [10] is described as follows: small-molecule microarray binders of probe aEGFR, primary screen, biochemical, biotinylated probe, 635/667 nm fluorescence (AID 1097).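 Also: probe is a biotinylated anti-EGFR antibody binding compounds printed on slides; score combines fluorescence near 667 nm and signal to noise of each spot.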 As to conditions: higher = more signal.

Sequence of Torsin-1A-interacting protein 2 (Homo sapiens) (Q8NFQ8 whole entry, looked up): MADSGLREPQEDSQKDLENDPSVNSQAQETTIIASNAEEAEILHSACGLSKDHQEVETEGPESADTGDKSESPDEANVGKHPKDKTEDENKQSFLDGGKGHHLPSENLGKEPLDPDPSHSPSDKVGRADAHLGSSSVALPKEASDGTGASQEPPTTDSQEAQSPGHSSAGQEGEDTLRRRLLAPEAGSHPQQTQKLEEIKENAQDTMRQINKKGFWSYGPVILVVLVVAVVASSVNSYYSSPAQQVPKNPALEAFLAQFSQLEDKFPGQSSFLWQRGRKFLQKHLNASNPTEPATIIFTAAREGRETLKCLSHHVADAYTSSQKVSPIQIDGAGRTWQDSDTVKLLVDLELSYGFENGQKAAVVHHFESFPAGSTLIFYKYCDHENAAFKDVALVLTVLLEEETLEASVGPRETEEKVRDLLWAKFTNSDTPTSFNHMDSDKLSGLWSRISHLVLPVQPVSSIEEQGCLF
Sequence of Neurogenic locus notch homolog protein 3 (Homo sapiens) (Q9UM47 whole entry, looked up): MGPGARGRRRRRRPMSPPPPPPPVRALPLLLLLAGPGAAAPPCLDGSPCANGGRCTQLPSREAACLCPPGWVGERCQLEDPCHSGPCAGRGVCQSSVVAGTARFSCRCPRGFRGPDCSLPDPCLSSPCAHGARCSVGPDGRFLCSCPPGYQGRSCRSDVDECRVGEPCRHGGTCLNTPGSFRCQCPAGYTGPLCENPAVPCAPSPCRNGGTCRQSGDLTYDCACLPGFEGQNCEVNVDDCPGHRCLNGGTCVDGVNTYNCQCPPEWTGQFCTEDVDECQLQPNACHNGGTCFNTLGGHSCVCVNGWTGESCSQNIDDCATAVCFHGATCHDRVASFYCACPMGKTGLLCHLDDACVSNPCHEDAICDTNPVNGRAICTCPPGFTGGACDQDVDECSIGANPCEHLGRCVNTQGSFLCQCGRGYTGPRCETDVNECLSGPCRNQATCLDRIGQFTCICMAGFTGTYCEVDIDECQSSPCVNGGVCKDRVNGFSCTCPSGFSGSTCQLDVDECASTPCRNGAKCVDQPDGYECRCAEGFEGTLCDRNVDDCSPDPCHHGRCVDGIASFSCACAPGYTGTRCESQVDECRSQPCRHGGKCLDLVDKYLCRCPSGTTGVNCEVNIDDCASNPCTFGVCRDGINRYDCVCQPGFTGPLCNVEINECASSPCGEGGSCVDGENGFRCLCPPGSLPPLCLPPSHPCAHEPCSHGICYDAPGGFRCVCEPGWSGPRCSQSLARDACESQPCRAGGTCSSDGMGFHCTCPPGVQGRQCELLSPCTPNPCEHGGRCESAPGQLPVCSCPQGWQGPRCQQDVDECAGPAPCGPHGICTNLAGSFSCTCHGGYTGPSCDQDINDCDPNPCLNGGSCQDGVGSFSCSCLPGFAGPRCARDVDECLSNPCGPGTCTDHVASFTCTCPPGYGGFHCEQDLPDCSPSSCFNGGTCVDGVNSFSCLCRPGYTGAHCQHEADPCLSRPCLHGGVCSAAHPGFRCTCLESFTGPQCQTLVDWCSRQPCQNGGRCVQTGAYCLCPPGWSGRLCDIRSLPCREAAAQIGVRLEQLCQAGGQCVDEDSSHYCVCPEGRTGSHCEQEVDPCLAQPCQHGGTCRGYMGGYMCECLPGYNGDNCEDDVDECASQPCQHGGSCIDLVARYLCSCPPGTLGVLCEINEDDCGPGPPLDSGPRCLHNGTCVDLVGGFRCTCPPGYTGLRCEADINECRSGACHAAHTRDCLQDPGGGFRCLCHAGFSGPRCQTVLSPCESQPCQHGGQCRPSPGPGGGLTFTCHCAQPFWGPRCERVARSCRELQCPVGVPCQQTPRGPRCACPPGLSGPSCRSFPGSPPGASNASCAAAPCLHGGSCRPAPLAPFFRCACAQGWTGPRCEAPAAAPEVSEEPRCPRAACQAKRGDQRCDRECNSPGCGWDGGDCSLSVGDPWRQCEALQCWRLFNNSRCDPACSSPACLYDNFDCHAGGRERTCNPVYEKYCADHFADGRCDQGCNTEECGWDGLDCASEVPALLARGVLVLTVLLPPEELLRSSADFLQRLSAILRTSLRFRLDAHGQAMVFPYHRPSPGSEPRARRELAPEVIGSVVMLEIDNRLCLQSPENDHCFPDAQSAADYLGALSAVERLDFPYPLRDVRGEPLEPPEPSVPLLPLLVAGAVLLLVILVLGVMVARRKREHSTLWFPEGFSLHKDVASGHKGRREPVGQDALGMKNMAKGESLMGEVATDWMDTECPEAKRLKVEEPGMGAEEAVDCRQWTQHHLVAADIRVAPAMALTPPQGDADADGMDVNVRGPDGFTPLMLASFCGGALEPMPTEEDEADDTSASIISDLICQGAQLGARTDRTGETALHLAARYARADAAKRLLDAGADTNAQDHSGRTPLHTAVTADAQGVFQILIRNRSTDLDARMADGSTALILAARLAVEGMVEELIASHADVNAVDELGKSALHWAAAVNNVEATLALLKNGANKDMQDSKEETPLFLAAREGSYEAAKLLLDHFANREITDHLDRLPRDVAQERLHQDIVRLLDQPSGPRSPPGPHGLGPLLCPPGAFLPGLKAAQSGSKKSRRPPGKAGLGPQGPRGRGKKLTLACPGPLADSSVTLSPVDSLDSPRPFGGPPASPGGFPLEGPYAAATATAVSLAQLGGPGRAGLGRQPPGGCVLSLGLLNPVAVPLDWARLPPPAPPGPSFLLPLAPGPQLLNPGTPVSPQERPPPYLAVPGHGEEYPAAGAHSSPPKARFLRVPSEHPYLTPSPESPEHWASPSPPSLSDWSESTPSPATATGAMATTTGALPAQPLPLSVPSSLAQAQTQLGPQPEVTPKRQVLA

For the compound `COCCCNC(=O)[C@@]1(C)c2ccccc2C(=O)N(Cc2cc(C(F)(F)F)cc(C(F)(F)F)c2)[C@H]1c1ccc(CO)cc1`, the composite z-score in assay [1] was 1.55; in assay [5], 3.01; in assay [7] it was -0.166; in assay [8] it was -1.08; in [9], -0.134; in assay [10], -0.26. Besides, the z-score in [2] was -0.122 (inactive); in [3], 0.585 (inactive); in [4], -0.777 (inactive); in assay [6] it was 0.666 (inactive).
On to `COC(=O)C[C@@H]1C[C@H](C)[C@]2(O1)C(=O)N(Cc1ccccc1)c1ccc(NC(C)=O)cc12`, for which the composite z-score in assay [1] was -0.509; in assay [5], 0.053; in [7], -0.166; in assay [8], 0.571; in assay [9] it was 0.107; in assay [10], -0.111. Besides, the z-score in assay [2] is 0.498 (inactive); in [3] it was -1.1 (inactive); in assay [4] it was 0.134 (inactive); in assay [6], 0.827 (inactive).
In the case of `Cc1ccc(S[C@]2(C(=O)NC3CC3)CC(=O)N(C3CCCCC3)[C@@H]2c2ccc(CO)cc2I)cc1`, the composite z-score in [1] is 1.53; in [5] it was 2.6; in assay [7], -0.138; in assay [8], 0.659; in assay [9], 1.06; in [10], -0.0703. The z-score in [2] is 0.0615 (inactive); in [3], 0.532 (inactive); in [4], 1.38 (inactive); in assay [6], 1.26 (inactive).
Turning to `COCCOC(=O)N1C(=O)[C@@]2(c3ccccc31)[C@H](C(=O)NC[C@H](O)c1ccccc1)[C@H]1C(=O)O[C@H](c3ccccc3)[C@H](c3ccccc3)N1[C@@H]2c1ccc(OCCO)cc1`, the composite z-score in assay [1] is 1.54; in [5], 2.85; in assay [7], -0.066; in [8] it was 1.81; in assay [9], 1.04; in [10] it was -0.023. The z-score in assay [2] is 1.98 (inactive); in [3], 1.64 (inactive); in assay [4] it was 6.18 (inactive); in assay [6], 1.77 (inactive).
In the case of `CC(C)N1CC=CC23O[C@@H]4C=CCOC(=O)[C@@H]4[C@H]2C(=O)N(CCO)[C@@H]3C1=O` (stereo not given in full), the composite z-score in assay [1] was 0.53; in [5], 3.37; in assay [7], -0.328; in assay [8], -0.431; in assay [9], 0.173; in assay [10], -0.287. The z-score in [2] is 1.14 (inactive); in assay [3], 0.24 (inactive); in [4] it was -0.938 (inactive); in assay [6], 0.73 (inactive).
For the compound `COC(=O)[C@]1(Cc2ccccc2N=[N+]=[N-])N=C(c2ccc(OCCCO)cc2)O[C@@H]1c1ccccc1N=[N+]=[N-]`, the composite z-score was 0.822 in assay [1]; 0.59 in [5]; -0.166 in assay [7]; 0.347 in [8]; 0.251 in [9]; -0.0656 in [10]. In addition, the z-score in assay [2] was 0.189 (inactive); in assay [3], -0.0643 (inactive); in assay [4], 14.9 (active); in assay [6] it was -0.962 (inactive).
Turning to `CC(C)=CCCC(C)=CC(O)C1C=CC2C(=O)N(c3ccccc3)C(=O)C2N1Nc1ccccc1` (stereo not given), the composite z-score in assay [1] is 0.967; in [5] it was 2.89; in assay [7] it was 0.201; in assay [8], -0.196; in [9], 1.04; in [10], 0.438. Further, the z-score in assay [2] is 0.316 (inactive); in [3], 0.171 (inactive); in assay [4] it was 1.02 (inactive); in assay [6] it was -1.99 (inactive).
Turning to `COC(=O)c1c(CC[C@@H](CO)NC(=O)N[C@@H](Cc2ccccc2)Cn2cc(C3(O)CCCCC3)nn2)oc(C(C)=O)c1C(=O)OC`, the composite z-score was 1.55 in assay [1]; 1.38 in assay [5]; -0.0441 in assay [7]; 1.09 in [8]; 1.12 in assay [9]; 0.0117 in [10]. The z-score in assay [2] was -2.65 (inactive); in assay [3] it was -1.81 (inactive); in assay [4] it was -0.415 (inactive); in [6], 1.31 (inactive).
For the compound `COc1c(C)cc(-c2cc3c(c(-c4ccc(Oc5ccccc5)cc4)n2)[Si](C(C)C)(C(C)C)OC3)cc1C`, the composite z-score in assay [1] was -0.871; in assay [5] it was 0.0255; in [7], -0.0528; in assay [8], 0.104; in assay [9], -0.386; in assay [10], -0.0947. The z-score was 1.09 (inactive) in assay [2], 0.818 (inactive) in assay [3], 2.03 (inactive) in [4] and -1.38 (inactive) in assay [6].
As for `CC(C)NC(=O)[C@@]1(Cc2ccccc2I)c2ccccc2C(=O)N(Cc2ccccc2)[C@H]1c1ccc(CO)cc1`, the composite z-score in assay [1] was 1.53; in assay [5], 2.91; in assay [7], -0.0354; in assay [8], 1.04; in [9], 1.09; in assay [10], -0.0605. Also, the z-score was -0.805 (inactive) in assay [2], -1.5 (inactive) in [3], -0.291 (inactive) in assay [4] and -0.408 (inactive) in [6].
As to `CC(C)C[C@@H]1NC(=O)[C@H]2C[C@@H](C(=O)NCCCCCNC(=O)CS)[C@@H](c3cccc(OCCO)c3)N2C1=O`, the composite z-score was determined as 1.53 in assay [1]; 3.06 in assay [5]; 0.106 in [7]; 1.98 in assay [8]; 1.07 in assay [9]; 0.111 in assay [10]. Further, the z-score in [2] was -0.454 (inactive); in assay [3], -0.267 (inactive); in assay [4], 0.0073 (inactive); in assay [6], -0.187 (inactive).
For `CC(C)c1ccc(NN2C(C(O)c3c(F)cccc3Cl)C=CC3C(=O)N(c4ccccc4)C(=O)C32)cc1` (stereo not given), the composite z-score is 1.48 in [1]; 3 in assay [5]; 0.545 in assay [7]; -0.041 in assay [8]; 1.07 in assay [9]; 0.431 in assay [10]. The z-score in assay [2] was 0.808 (inactive); in assay [3] it was 1.83 (inactive); in assay [4] it was 1.63 (inactive); in assay [6], -2.2 (inactive).
As for `CC(C)OC(=O)CC(=O)CC(O)c1ccc(C#N)cc1` (stereo not given), the composite z-score is 0.269 in assay [1]; 1.85 in assay [5]; 0.403 in [7]; -0.263 in assay [8]; 0.14 in assay [9]; 0.0541 in [10]. Also, the z-score in assay [2] was -2.05 (inactive); in [3] it was 0.331 (inactive); in assay [4], -0.602 (inactive); in assay [6] it was 0.0935 (inactive).
In the case of `COCCOC(=O)N1C(=O)[C@@]2(c3cc(C#CCC(C(=O)OC)C(=O)OC)ccc31)[C@H](C(=O)N1CCN(c3ncccn3)CC1)[C@H]1C(=O)O[C@H](c3ccccc3)[C@H](c3ccccc3)N1[C@@H]2c1ccc(OCCO)cc1`, the composite z-score is 1.55 in [1]; 2.26 in [5]; -0.184 in [7]; 0.668 in [8]; 0.946 in [9]; -0.141 in [10]. Further, the z-score is -0.485 (inactive) in assay [2], 0.196 (inactive) in assay [3], 5.21 (inactive) in assay [4] and 1.36 (inactive) in [6].
